# Laboratory results from ChEMBL document CHEMBL1201862, “PubChem BioAssay data set” (2004).
# Out of some 400,000 compounds screened, about 2,100 (0.53%) were called active. Another 14% or so got no clear call; they are omitted. How the calls were made is not given here. Many of the other results were omitted from the sample, so actives are more common in it than they were.
# Molecular target: Ataxin-2 (Homo sapiens) (UniProt Q99700)
# Assay: qHTS for Inhibitors of ATXN expression.
# Format: functional
# Sequence of Ataxin-2 (Homo sapiens) (Q99700 whole entry): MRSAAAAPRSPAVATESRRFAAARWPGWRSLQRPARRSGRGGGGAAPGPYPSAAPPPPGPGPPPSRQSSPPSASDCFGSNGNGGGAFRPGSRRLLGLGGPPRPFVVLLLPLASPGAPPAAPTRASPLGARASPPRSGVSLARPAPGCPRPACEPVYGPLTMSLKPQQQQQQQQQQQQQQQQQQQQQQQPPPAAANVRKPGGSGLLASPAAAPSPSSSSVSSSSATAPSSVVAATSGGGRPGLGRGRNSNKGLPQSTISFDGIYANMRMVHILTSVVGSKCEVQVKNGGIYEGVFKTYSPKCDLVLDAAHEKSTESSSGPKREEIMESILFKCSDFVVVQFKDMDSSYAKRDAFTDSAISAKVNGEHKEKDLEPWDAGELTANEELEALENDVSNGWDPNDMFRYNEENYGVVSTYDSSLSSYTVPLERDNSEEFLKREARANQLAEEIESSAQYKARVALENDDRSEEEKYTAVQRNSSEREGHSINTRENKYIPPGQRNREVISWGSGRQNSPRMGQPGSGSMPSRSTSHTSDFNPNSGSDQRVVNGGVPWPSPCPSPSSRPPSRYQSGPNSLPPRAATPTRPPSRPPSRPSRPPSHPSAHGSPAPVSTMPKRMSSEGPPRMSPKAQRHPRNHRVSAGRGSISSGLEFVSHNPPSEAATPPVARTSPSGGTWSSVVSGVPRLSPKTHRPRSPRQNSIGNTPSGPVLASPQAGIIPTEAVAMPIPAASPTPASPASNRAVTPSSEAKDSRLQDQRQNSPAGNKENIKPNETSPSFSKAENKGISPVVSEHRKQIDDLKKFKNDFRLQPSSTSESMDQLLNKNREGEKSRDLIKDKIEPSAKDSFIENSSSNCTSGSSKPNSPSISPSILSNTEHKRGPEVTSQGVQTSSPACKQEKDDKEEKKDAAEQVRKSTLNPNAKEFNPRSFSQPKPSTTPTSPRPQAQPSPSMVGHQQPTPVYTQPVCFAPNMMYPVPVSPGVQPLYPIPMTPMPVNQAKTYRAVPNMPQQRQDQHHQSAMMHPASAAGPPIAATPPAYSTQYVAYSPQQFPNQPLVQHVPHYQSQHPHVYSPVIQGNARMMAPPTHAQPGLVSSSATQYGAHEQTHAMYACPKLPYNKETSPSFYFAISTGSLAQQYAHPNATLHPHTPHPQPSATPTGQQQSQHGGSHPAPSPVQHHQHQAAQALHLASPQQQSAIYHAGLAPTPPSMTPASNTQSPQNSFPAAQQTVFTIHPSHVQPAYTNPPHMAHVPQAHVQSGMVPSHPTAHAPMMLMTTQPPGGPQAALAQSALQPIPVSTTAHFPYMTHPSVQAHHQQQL
row,Structure (SMILES),Potency
1,C=C1C(=O)OC2C=C(CO)C3OC3C3OC3(C)CC(OC(=O)/C(=C/C)COC(C)=O)C12 (stereo not given),16.8 µM (active)
2,CCS(=O)(=O)c1ccc(N=Nc2ccc(O)c3ncccc23)c(OC)c1,25.1 µM (active)
3,O=C(O)c1cc(Sc2ccc(Br)cc2)nc2ccccc12,inactive
4,CC1=CC2=NC(=O)/C(=C\c3cc(C)n(-c4ccccc4)c3C)C(=N)N2O1,inactive
5,COc1ccc(OC)c(NC(=O)c2nc3ccccc3s2)c1,inactive
6,CC(Sc1nc[nH]n1)C(=O)Nc1cc(C(F)(F)F)ccc1Cl (stereo not given),inactive
7,O=C(NCc1ccccc1Cl)C1CCN(S(=O)(=O)c2ccc(-n3cnnn3)cc2)CC1,inactive
8,COc1ccc(NS(=O)(=O)c2cccc(C(=O)NN=C(C)c3ccco3)c2)cc1,inactive
9,Cc1cc(=O)oc2cc3c(cc12)OCCN3,inactive
10,Cc1ccc([C@H]2C[C@H](O)[C@@H](n3cc(C4CC4)nn3)CN2Cc2cccs2)cc1,35.5 µM (active)
11,NC(=S)c1cc2ccc(O)cc2oc1=O,inactive
12,O=C(C(Cc1ccccc1)n1cccc1)N1CCCCC1 (stereo not given),inactive
13,Cc1cc(C)c(C(=O)CSc2nc(C)cc(C)c2C(N)=O)c(C)c1,inactive
14,CCCCn1c(CNC(=O)C23CC4CC(CC(C4)C2)C3)nnc1SCC(=O)Nc1ccc(C)cc1,35.5 µM (active)
15,O=C1NC(c2ccco2)Nc2sc3c(c21)CCN(Cc1ccccc1)C3 (stereo not given),inactive
16,CCn1c(=N)c(C(=O)NCc2ccccc2)cc2c(=O)n3cccc(C)c3nc21,inactive
17,O=C(CCN1CCc2ccccc2C(O)(c2ccccc2)C1)c1ccc2c(c1)OCCO2 (stereo not given),39.8 µM (active)
18,Cn1c(C(=O)O)cc2c(=O)n3ccccc3nc21,inactive
19,Cc1ccc(S(=O)(=O)NCCc2cn3nc(C)c(C)nc3n2)cc1C,inactive
20,COC(=O)c1ccc(S(=O)(=O)NCc2ccco2)o1,inactive
21,CCOC(=O)CCc1c(C)c2ccc3c(c2oc1=O)CN(CCCO)CO3,inactive
22,CC(C)Nc1ccc(Nc2ccnc3cc4ccccc4cc23)cc1,31.6 µM (active)
23,Oc1c(Cl)cc(Cl)cc1/C=N/c1nc(-c2ccc(Cl)cc2)cs1,inactive
24,N#C/C(=N/Nc1ccc(OC(F)(F)F)cc1)C(N)=S,10 µM (active)
25,COc1ccc(C2C=C(c3ccc(Cl)cc3)Nc3nc(NC(=O)CCC(=O)O)nn32)cc1 (stereo not given),inactive
26,COc1c(C)cc(Br)cc1C(=O)Nc1ccccc1N1CCN(C(=O)c2ccccc2)CC1,inactive
27,O=c1oc2ccccc2cc1-c1nc2c(s1)CCCC2,inactive
28,O=c1oc2c3c4c(cc2c(C(F)(F)F)c1CCN1CCOCC1)CCCN4CCC3,inactive
29,Cc1cc(-n2cnc(-c3cn(C)nc3C)n2)no1,inactive
30,CCOC(=O)[C@]12Cc3c(cc(OC)c(OC)c3OC)[C@H]1N(CCC(=O)OC)C(=O)c1cc(OC)ccc12,22.4 µM (active)
